# The full ranking holds about 33,000 sequences; the median of “E-score (-0.5 to 0.5)” is about -0.054, and the highest 2% start at about 0.35. The entries come from a sample that favours the highest values as a whole.
# Molecular target: T1, Stb5 (UniProt P38699)
# T1 sequence: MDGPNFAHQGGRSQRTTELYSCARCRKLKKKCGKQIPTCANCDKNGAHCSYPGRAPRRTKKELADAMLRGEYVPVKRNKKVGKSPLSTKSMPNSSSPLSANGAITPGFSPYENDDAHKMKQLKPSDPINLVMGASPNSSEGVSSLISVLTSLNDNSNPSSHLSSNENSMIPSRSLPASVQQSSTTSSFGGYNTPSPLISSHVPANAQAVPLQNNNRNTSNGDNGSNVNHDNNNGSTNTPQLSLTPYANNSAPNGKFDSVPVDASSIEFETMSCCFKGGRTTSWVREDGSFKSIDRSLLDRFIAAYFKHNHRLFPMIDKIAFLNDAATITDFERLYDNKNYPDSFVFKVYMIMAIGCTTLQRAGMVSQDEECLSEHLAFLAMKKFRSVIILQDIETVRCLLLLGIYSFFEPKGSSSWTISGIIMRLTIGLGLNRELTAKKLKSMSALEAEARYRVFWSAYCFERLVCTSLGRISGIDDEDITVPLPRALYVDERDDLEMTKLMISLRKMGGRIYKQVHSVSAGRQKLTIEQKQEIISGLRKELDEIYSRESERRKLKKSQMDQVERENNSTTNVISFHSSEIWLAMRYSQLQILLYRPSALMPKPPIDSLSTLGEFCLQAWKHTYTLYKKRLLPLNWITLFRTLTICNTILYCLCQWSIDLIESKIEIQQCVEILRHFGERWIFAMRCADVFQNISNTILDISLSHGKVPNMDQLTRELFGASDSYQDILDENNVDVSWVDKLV
# Assay: PBM E-score (8-mer binding enrichment) (E-score (-0.5 to 0.5)); higher = stronger / more preferred TF binding
# Details: protein concentration: 200 nM; construct: GST-full length
# Experimental: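 Universal 'all 10-mer' protein binding microarrays (Agilent AMADID 015681) probed with GST-tagged S. cerevisiae TFs (full-length or DBD) made by in vitro transcription/translation (PURExpress), about 100-200 nM. Bound TF was detected with fluorescent anti-GST. Each ungapped 8-mer (which stands for itself and its reverse complement) is scored by the PBM enrichment score (E-score), a modified Wilcoxon-Mann-Whitney statistic from -0.5 to +0.5, computed with the Universal PBM Analysis Suite. Scale: above 0.35 generally sequence-specific binding.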
row,Sequence,PBM E-score
1,ATATTCCC,0.372
2,CCCGAGCA,-0.166
3,AAAAGGGT,-0.27
4,CTGCTATA,0.0793
5,AAGTCCTG,0.0166
6,AAGGACCA,-0.0213
7,ATACCAGA,-0.177
8,CACCCCGA,0.325
9,GAACCCGC,0.199
10,AACCTCCT,-0.234
11,GAAAACCC,0.278
12,CAGCACCG,0.313
13,CCACCGAC,0.346
14,ACTCCGAC,0.425
15,CTCTAATA,-0.188
16,TGCGGTAA,0.278
17,CGGGCATA,0.419
18,AAACTGAT,-0.104
19,GGTGTTAA,0.447
20,CTGCACTA,-0.0814
21,CTAAAGCC,0.228
22,ATAAGTAC,0.133
23,CCATGACG,0.0201
24,AAGTACCG,0.441
25,CGGCCCTA,0.426

row,Sequence,PBM E-score
1,CGGTACCA,0.39
2,CCACATTC,-0.0853
3,CAAGATGA,-0.286
4,CAGCGTAA,-0.168
5,ACCCCGTG,0.367
6,GTCCGGAC,0.348
7,ATACTCCC,0.339
8,GGTCGGAC,0.369
9,AAGGAGGT,-0.0343
10,AACCGTCC,-0.0366
11,ACCCCGGA,0.308
12,AAACGAAG,-0.0773
13,CCCCGGTC,0.369
14,AACCGCCT,0.0427
15,CCTCCGCC,0.223
16,GGCTCCGA,0.0871
17,GGGAGGCA,0.111
18,ATAACGCC,0.359
19,AGAGTTAC,-0.241
20,CGCAAGGA,-0.0543
21,AATTCCTA,-0.258
22,GCTCTTTA,0.0664
23,GCACCGTA,0.248
24,ATAAGTCG,0.15
25,CGGACACG,0.232

row,Sequence,PBM E-score
1,AGAACTTA,-0.169
2,CGAGTGTC,-0.0644
3,CCCACCGC,0.221
4,ATTCCGTG,0.00715
5,GCTGGCCC,-0.184
6,ACGCTGCT,-0.0899
7,CCTCGGTA,0.223
8,CCGCGTTC,0.193
9,CGCCGTTA,0.356
10,CAATTGTC,-0.0888
11,AAACAGAC,-0.131
12,AAACTCTA,-0.134
13,TAGTCGAA,-0.0837
14,CGCACCGA,0.272
15,ATAATACC,0.368
16,AAGCCCTG,-0.101
17,CAGGTTAA,-0.0457
18,CCCATGCC,0.0152
19,ATTCAAAG,-0.12
20,AGTCCGAT,0.414
21,ATCTCCGG,0.423
22,ATACCGAG,0.224
23,CGTCGGGC,0.361
24,GAAGCCAC,0.0166
25,AACCCGCG,0.231

row,Sequence,PBM E-score
1,AAGTCCGC,0.46
2,GGGTACTA,-0.0611
3,CCAGACGG,0.179
4,AGCCGCCT,0.0174
5,CACCGGCA,0.377
6,ACGGTGCA,0.127
7,CGGTGCCC,0.27
8,AATGCCGC,0.448
9,CCAGTATA,-0.066
10,CGGTGGCA,0.299
11,CGGGGTAA,0.424
12,AACTTCAC,-0.293
13,ATCGGGGA,0.307
14,AAACTCCT,0.0448
15,CGGCATTC,0.285
16,GGGACTGA,-0.172
17,CACCACCG,0.21
18,TACACCGA,0.414
19,CACCGGTG,0.408
20,AAGTCCTC,-0.066
21,AACTCCGC,0.438
22,AAGAGTGA,-0.258
23,ACCGGCAC,0.373
24,ACCGTCCA,0.242
25,TAGTCGGA,0.355

row,Sequence,PBM E-score
1,GCTCCGGA,0.368
2,GTTTCTTA,0.00445
3,ATCTCCAC,0.0569
4,ACACTTAA,-0.117
5,CGCCGGAA,0.168
6,TCACCGCA,0.305
7,CGGTAACA,0.36
8,CTCCTCTC,-0.308
9,GCACCGAC,0.45
10,ATAAGGCC,0.359
11,CATCCATG,-0.205
12,ATGGGTGA,-0.12
13,ACCGCAGT,0.206
14,ACTGTATG,-0.0542
15,CCCCCGCG,0.325
16,ATACCGGC,0.304
17,GTAGGCAA,-0.246
18,ATATCCCG,0.275
19,CAGGTCCG,0.237
20,CCGCCGAC,0.356
21,ACGGGGCC,0.221
22,AGTGCCTG,-0.17
23,AAAAGCCC,0.324
24,GAGTCCGA,0.286
25,AACCATCG,0.041

row,Sequence,PBM E-score
1,TCGATCGA,-0.148
2,CCATGCAA,-0.00387
3,CGAATAGC,0.0153
4,CAAAACAG,-0.0698
5,CACCCCGG,0.277
6,ACACTATG,-0.13
7,CCCGAGAG,0.0886
8,CATCCCCG,0.264
9,CTATCACC,0.216
10,CATGCCGC,0.312
11,CGACGGAC,0.368
12,ACTTTGGG,-0.0994
13,CAGTCGGA,0.292
14,CGGCGCGC,0.275
15,AGCTTTTG,-0.139
16,TCCGACGA,0.252
17,AAGCGGCA,0.344
18,ACTCCGAG,0.202
19,CAGGCATG,-0.111
20,AGGCATCA,-0.202
21,GATAACGA,-0.102
22,AGATTTTA,0.0159
23,ACGGAGCC,0.263
24,CAGCAATA,-0.0729
25,TACCGCAA,0.225

row,Sequence,PBM E-score
1,ACTTACCG,0.195
2,CCCACCGG,0.303
3,CCCGCGGC,0.333
4,GACATCCA,-0.0118
5,CGTCTTAA,-0.0278
6,ATGTTCCG,0.249
7,AAAGCCCG,0.457
8,ATAGTACC,0.359
9,ACGGTGAC,0.297
10,CGGACCGA,0.4
11,GGACGGAA,0.133
12,AGATCGGA,0.335
13,AGGGCCGC,0.36
14,CGCACCTC,-0.0539
15,AAGCGGAC,0.352
16,ACCGCTGC,0.364
17,AGTCTGGG,-0.291
18,AAACGAGC,-0.209
19,ATAGCACA,-0.124
20,GGAGCCAA,0.00764
21,ACCGGACA,0.321
22,CGGTGTCC,0.369
23,AATCACCA,-0.0307
24,CCGATACA,0.28
